According to the supplement of paper PMC6555819:

Assays:
Assay in all cases: PBM binding z-score (relative to random genomic background probes); higher = stronger binding; sequences stand for … in GC…GCGATTGACAGCGTAGAATGAAGG
[1] = test system: RARb homodimer (NR concentration 270 nM)
Summary of the method: (§1)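 Binding z-scores were set against random background probes. The data came from custom Agilent 4×180K protein-binding microarrays carrying double-stranded probes with 34-nt variable regions, incubated 1 h with ligand-free nuclear receptor dimers. Partner-specific antibodies detected binding, and scanned fluorescence was regression-normalized.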

[2] = test system: RARg:RXRa (NR concentration 270 nM, RXRa partner concentration 90 nM)
Summary of the method: as §1

[3] = test system: RARg homodimer (NR concentration 270 nM)
Summary of the method: as §1

[4] = test system: RXRa DBDmut IVT, anti-RXR (DBD mutation: RXRa K156A/R161A, NR concentration 90 nM)
Summary of the method: as §1

[5] = test system: RXRa homodimer (NR concentration 180 nM)
Summary of the method: as §1

[6] = test system: THRa:RXRa (NR concentration 90 nM, RXRa partner concentration 90 nM)
Summary of the method: as §1

[7] = test system: THRa homodimer (NR concentration 90 nM)
Summary of the method: as §1

[8] = test system: VDR homodimer (NR concentration 270 nM)
Summary of the method: as §1

Sequence	PBM binding z-score [1]	PBM binding z-score [2]	PBM binding z-score [3]	PBM binding z-score [4]	PBM binding z-score [5]	PBM binding z-score [6]	PBM binding z-score [7]	PBM binding z-score [8]
ATCTCTAGGTAAAGATATTTCAGTGAATGCAAAT	-0.275	0.202	0.289	-0.0383	0.125	0.524	0.252	-0.0481
ATCTCTAGGTAAAAGTTCATTGAATCCCGAGGAT	2.65	2.61	2.06	1.89	2.82	1.87	0.281	3.33
GCGACTGGGGCAAAGAAGGTTACCATAAGGTTGG	1.92	1.19	1.02	-0.00563	0.942	2.77	0.225	0.247
CCAGAGAGGTGAAAGGTAACTCAGTCTGGTACGC	1.42	2.57	1.44	0.39	3.56	2.1	0.391	0.0875
TCATATAGGTAATACAGGTGATAGTCGGCATCTA	0.0336	0.618	0.526	1.57	0.945	0.371	0.0861	-0.0181
GCTATAAGTTGAAAGGGCAACCGAATGATTCTCG	2.13	2.28	1.81	1.24	2.42	1.16	-0.205	0.188
GCGACTGGGGCGTCAGCAGGTTACCATAACTTAA	0.457	0.162	-0.368	-0.119	0.154	0.661	-0.199	-0.488
TTACCAAGGTGAGCTGAGGACGTTGATCCAACTC	0.308	0.112	0.436	-0.741	-0.041	4.53	1.6	-0.0863
CAGCTTAGGTCAGGGCCAGTATAGGAGGAACGTT	2.93	3.26	4.25	0.68	1.75	3	1.78	0.105
CGAACGAGGGCATGAGTTGATGGCAAATGCCGAT	0.659	1.25	1.6	2.05	0.973	1.08	-0.389	1.31
GCGATTAGTTGAAAGGGCAACCGAATGATTCTCG	1.82	1.14	1	0.582	1.27	0.405	-0.273	0.184
TCTTGTAGATCAACAGGAGGTTAAGATAGATCGA	0.539	1.16	0.391	0.496	1.04	0.854	-0.513	-0.27
CTTATTAGTTGACCATAAGGGCAACCGAAGCTCG	2.23	1.24	1.13	0.578	0.722	2.04	1.36	0.553
TAGCCTCGGTCATGCGGGCCAGTATAGTGTCGGC	1.58	1.57	2.52	-1.04	-0.228	-0.135	-0.62	-0.697
CAAACTAGGTCACCAGAAGGTCAAAGTCCGCATG	5.5	8.08	7.22	2.32	6.38	4.35	2.59	3.71
TAGCCTAGGTCCTTGGGCCAGTATAGTACGCATC	-0.937	-0.412	-0.296	-1.27	-0.549	-0.732	-1.37	-1.06
CCTAGCAGGCCAGGGTCGCTCAAGCATTTCGCTT	0.411	0.213	-0.184	-0.345	0.948	1.23	-0.279	-0.195
CCTAGCAGGCCAAACTGGGTCACTCAAGGCTTGA	2.17	1.16	1.51	0.301	0.807	3.68	0.159	-0.107
GCTTGTAGACCAAGGTTAAGAAAGACTAAGCTAA	0.241	0.214	0.239	-0.149	0.485	0.969	-0.368	-0.0799

Sequence	PBM binding z-score [1]	PBM binding z-score [2]	PBM binding z-score [3]	PBM binding z-score [4]	PBM binding z-score [5]	PBM binding z-score [6]	PBM binding z-score [7]	PBM binding z-score [8]
CTCGAAAGGTCGGTTGAGGTGGGTATACGGATAA	1.83	2.28	2.25	0.695	1.86	4.1	0.422	1.06
CGTCCAAGGTCAATGCTACGTCAGTGAAAGCATT	4.04	5.67	6.18	3.58	4.83	3.53	1.75	2.18
TCTATTAGTTGATTAGGGCGACCGAAACAGCGGA	0.492	0.141	0.348	1.14	0.378	0.191	0.249	0.212
ATACCAAGGTGATCGTGAGGCCGTTGATACTAAC	0.758	0.629	0.127	0.132	0.254	2.05	1.14	0.643
TCTGCTAGGTCAACGATGGTCAGGTAATCTGCTA	3.36	4.2	5.52	1.12	3.11	3.09	1.34	-0.177
TCTAGCAGGCCAGAGGGTCACTCCAGAGGTACGG	2.59	2.1	1.86	-0.234	1.97	1.38	-0.258	0.403
TAGCTTAGGTCATTCAGGGGCCAGTATAGAAAGC	3.41	6.43	5.18	2.36	3.35	3.72	1.83	1.69
CGTCGAAGGTCATAGGAGGTCAGTGAAGACAGAT	5.29	6.92	7.53	3	6.64	5.27	1.39	3.45
CTCGAAAGGTCGTGTTCAGGTGAGTATACCAAAC	2.87	4.55	3.44	2.35	4.3	4.17	1.16	1.16
TCTAGCCGGCCAGAGGGTCACTCAAGAGGTACGG	2.6	2.42	2.26	-0.0421	2.31	1.44	-0.64	-0.169
AATACAGGGTCACTAGGCCAGAGCAGGTACGAAT	3.36	5.15	5.08	2.67	5.66	3.31	1.07	2.39
ATCTCTGGGTAACAAGTTCAGTGAAAGAGAGGAC	1.8	1.39	1.59	0.883	0.958	1.21	1.06	2.71
AGAACGAAGGCACGCTGAGTTGATAGCAGAGTAG	-0.785	-0.198	0.0507	-0.345	0.0315	-0.717	-1.12	-0.212
CGTCAAAGTTCAAGGAAACGTAACAGAAAGCAGC	3.35	4.85	5.68	4.06	3.84	1.49	-0.29	2.61
GGAACGAGGGCAAAGTTGGTAGCATCTGTCGACG	1.14	1.46	1.52	2.47	1.14	1.09	-0.0808	1.46
ATATGTAGTTTAGCTGGGGTCATTCAGACTAGGC	3.66	3.73	2.48	2.23	5.23	4.49	3.19	5.03
CCTACTGGGCCACAGGTCATTGATTCCAATGCTC	2.48	2.14	1.94	0.14	2.23	1.54	0.651	1.13
CTACCAAGGTGAACAAGGTCGGTGATTACTATTC	1.6	1.22	1.42	0.135	1.23	2.66	1.27	0.361
GCATATAGGTAATACACGGTGAAAGTCCGATTGT	0.0641	0.309	0.397	0.18	0.407	1.23	-0.424	0.0175

Sequence	PBM binding z-score [1]	PBM binding z-score [2]	PBM binding z-score [3]	PBM binding z-score [4]	PBM binding z-score [5]	PBM binding z-score [6]	PBM binding z-score [7]	PBM binding z-score [8]
TCGAGTACGTTAGTCGGGGCATTCAGCCAACATA	0.0909	-0.237	-0.247	3.19	-0.238	-0.142	-0.507	1.51
TCATATAGGTAAAAGGTGAAAGGCGGTGTGGTAA	1.54	1.65	0.736	1.76	2.97	1.56	0.329	0.251
TAGCCTAGGTCATGGGCAAGTATACCACGCGAAC	3.17	4.22	4.58	0.0807	3.44	3.34	1.26	0.341
GTACCAAGGTGAATAGGTCGTTTATGAGTAGGCG	1.75	2.69	1.2	0.0866	2	1.95	0.576	0.299
TCCTGTAGATCAATAGAGGTTAAGAAAGTGCGCT	1.25	0.701	0.381	1.41	1.19	2.29	-0.00152	0.39
CGTCAAATTTCAACTAAGGTAACGTAAAGCACGC	0.545	0.344	0.568	0.715	0.436	2.71	1.89	0.604
CCTACTGGGGCAGAAAGGTTACCATACCATCCGG	2.22	1.62	1.59	-1.01	1.56	0.807	-0.439	-0.187
TCTCGGAGGACACGAAATGTCAGAGCTCGACATC	1.04	0.897	1.7	0.78	0.302	1.54	0.334	-0.342
TCTTGTAGATCACCAGGAGGTTAAGAAAGATCGA	0.751	1.15	0.275	0.396	1.14	1.01	-0.466	0.109
AGAATAAGGTTATTAAGATCAGGGAATTGCGGTC	1.1	1.39	1.13	1.47	1.58	2.42	0.933	0.967
TCTCCGAGGACACGAAAGGTCAGAGCTCGACATC	4.77	4.91	5.54	1.34	4.12	4.36	2.74	1.31
TCTTATAGATCAAGCAGGTTAAGAAAGCCTGAGT	0.27	0.242	0.136	1.03	0.704	0.558	-0.379	0.389
TCATATAGGCAATACAGGTGAAAGTCGGCATCTA	0.329	0.188	0.134	1.25	0.668	0.629	-0.127	-0.277
ACTAGCAGGCCAAGTTTGGGTTACTCAAACAAAG	0.5	0.339	0.295	-0.22	-0.21	0.547	-0.383	-0.21
GCTAGTTGGTCAGTAAAAGGCCACACACCGGTCG	1.83	0.944	0.676	-0.169	0.227	0.0278	-0.175	-0.584
TCTTGTAGATCAACAGGATGTTAAGAAAGATCGA	-0.63	0.136	0.033	0.72	0.385	-0.148	-0.851	-0.332
TTACCAAGGTGAAAGGTCGTTTATGCACGCCTTG	2.24	3.89	1.62	1.14	5.38	3.17	0.854	2.03
CCCACTGGGGCAAGGTTACCATAACGCACAGCCA	1.4	1.18	1.2	-1.3	1.09	1.23	0.178	-0.227
